The list is not random: actives were taken first. Their share in the collection is about 1.6%.
SARS 3CLpro inh – SARS-CoV 3CLpro protease inhibition; recombinant SARS-CoV 3CLpro, quenched FRET peptide cleavage; inhibition, % at 6 µM; actives 0.14% (n = 290,000); AID 1706; in the data active = inhibition above about 12%
BH1578 lux ind – induces V. cholerae light production without autoinducers | V. cholerae BH1578 lux reporter, luminescence, 6 h | activation, % at 18.7 µM | actives 0.16% (n = 350,000) | AID 588436; in the data active = activation mostly above about 9.7%, no sharp cut-off; inconclusive = no clear call, values can overlap the other calls; inactive = mostly below about 3.7%
PrPC surface inh – reduces human prion protein on the cell surface. P04156. cell surface PrPC, TR-FRET read-out. inhibition, % at 13.8 µM. actives 0.43% (n = 370,000); in the data active = inhibition above about 24%
PfHsp40 yeast – restores yeast growth despite PfHsp40 toxicity; AID 504582; S. cerevisiae expressing PfHsp40, growth rescue, ATP luminescence; actives 0.68% (n = 340,000); growth rescue, % at 12.5 µM; in the data active = growth rescue above about 28%, passing the limit was not always enough; inconclusive = no clear call, values can overlap the other calls;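 also: yeast W303a lacking pdr1 and pdr3 grown in galactose medium; growth measured after three days at 30 °C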
PriA SSB inh – blocks PriA binding to SSB C-terminal tail. actives 0.6% (n = 430,000). AlphaScreen SSBct-PriA binding, biotinylated peptide. inhibition, % at 33 µM. AID 1272365; in the data active = inhibition mostly above about 37%, no sharp cut-off; inactive = mostly below about 20%
PrP 5UTR inh – inhibition of PrP 5' UTR reporter expression | cell-based PrP 5' UTR mRNA reporter, plate reader | inhibition, % (concentration not given with the values) | actives 0.35% (n = 340,000); in the data active = inhibition above about 52%
PrPC TRFRET cf – cell surface PrPC inhibition, TR-FRET confirmation. shares compounds with PrPC surface inh. cell surface PrPC level. inhibition, % at 13.8 µM. actives 65% (n = 1,500). AID 743200; in the data active = inhibition above about 25%
LD9 cytotox – LD9 cell cytotoxicity, PrPc inhibitor counter-screen; shares compounds with PrPC surface inh; LD9 cells cytotoxicity, luminescence viability; actives 29% (n = 1,500); inhibition, % at 13.8 µM; in the data active = inhibition above about 9.5%
Of the large screens only hits and unclear results are named; the others gave an inactive call (follow-up assays come after a bar, where shown).

OC[C@@H]1CN(Cc2ccc(Cl)cc2)C[C@H](n2cnc3c(NC4CCC4)ncnc32)O1	PrPC surface inh 26 (no result: SARS 3CLpro inh, PfHsp40 yeast, PriA SSB inh, PrP 5UTR inh) | PrPC TRFRET cf inactive | LD9 cytotox inactive
Clc1ccc(Cn2ncc3c(NCCCN4CCOCC4)ncnc32)cc1	none (no result: SARS 3CLpro inh, BH1578 lux ind, PrPC surface inh, PfHsp40 yeast, PrP 5UTR inh)
Cc1ccc(NS(=O)(=O)c2ccc(Cl)c(C(=O)Nc3ccccc3-c3nc4ccccc4[nH]3)c2)cc1C	PrPC surface inh 26 | PrPC TRFRET cf inactive | LD9 cytotox inactive
O=C(NCCNc1ccc(Nc2ccncc2)nn1)c1ccc2c(c1)OCO2	none (no result: SARS 3CLpro inh, BH1578 lux ind, PrPC surface inh, PfHsp40 yeast, PrP 5UTR inh)
NC(=O)C1=C[C@@H](c2coc3ccccc3c2=O)C[C@@H](OCc2ccc(CO)cc2)O1	PrPC surface inh 40.3 | PrPC TRFRET cf 30.7 | LD9 cytotox inactive
CNC(=O)c1c2c(nc3ccc(Br)cc13)CCCC2	PrPC surface inh 25.2 | PrPC TRFRET cf 35.1 | LD9 cytotox inactive
CC(C)Oc1ccc(C(=O)/C=C2/C(=O)Nc3ccccc32)cc1	PrPC surface inh 34 | PrPC TRFRET cf inactive | LD9 cytotox inactive
NC(N)=NS(=O)(=O)c1ccc(NC(=S)NC(=O)c2sc3ccccc3c2Cl)cc1	PrPC surface inh 36 | PrPC TRFRET cf 77 | LD9 cytotox inactive
CCOc1cc2[nH]c(=S)n(C(C)C)c(=O)c2cc1OCC	PrPC surface inh 33 | PrPC TRFRET cf 36 | LD9 cytotox inactive
CC1(C)NC(=O)N(CC(O)COc2ccc(-c3ccc(C#N)cc3)cc2)C1=O (stereo unspecified)	PrPC surface inh 30 | PrPC TRFRET cf inactive | LD9 cytotox inactive
CO[C@@H](CNC(=O)CSC1CCCC1)c1ccco1	none (no result: SARS 3CLpro inh, BH1578 lux ind, PrPC surface inh, PfHsp40 yeast, PrP 5UTR inh)
COc1ccc(CCNC(=O)c2cn(-c3ccc(C)c(C)c3)nn2)cc1OC	none (no result: SARS 3CLpro inh, BH1578 lux ind, PrPC surface inh, PfHsp40 yeast, PrP 5UTR inh)
COc1cccc2cc(C(=O)NCc3cc(-c4ccncc4)n(C4CCCC4)n3)oc12	none (no result: SARS 3CLpro inh, BH1578 lux ind, PrPC surface inh, PfHsp40 yeast, PrP 5UTR inh)
CC(=O)c1cnc(Nc2cccc(Cl)c2Cl)s1	PrPC surface inh 26 | PrPC TRFRET cf inactive | LD9 cytotox inactive
CCN1CCCc2cc(CCNC(=O)C(=O)NCC(C)C)ccc21	none (no result: SARS 3CLpro inh, BH1578 lux ind, PrPC surface inh, PfHsp40 yeast, PrP 5UTR inh)
O=C(c1ccc(CSc2nc3ccncc3[nH]2)cc1)N1CCN(c2cccc(Cl)c2)CC1	PrPC surface inh 30.7 | PrPC TRFRET cf 40.0 | LD9 cytotox 9.4
COC(=O)c1cc(NCc2ccccc2F)ccc1N1CCOCC1	none
O=C(OCCC12CC3CC(CC(C3)C1)C2)c1ccc(NCc2cc(O)ccc2O)cc1	PrPC surface inh 28 (no result: SARS 3CLpro inh) | PrPC TRFRET cf 45 | LD9 cytotox 72
O=C(Nc1cccc(-c2nc3ccccc3[nH]2)c1)c1cccc(NC(=O)c2ccco2)c1	PrPC surface inh 36.6 | PrPC TRFRET cf inactive | LD9 cytotox 18.3
COc1ccc(-c2cc(CNc3nc(NC(C)C)nc4cc(-c5ccccc5)sc34)on2)cc1	PrPC surface inh 25.4 (no result: SARS 3CLpro inh, PfHsp40 yeast, PriA SSB inh, PrP 5UTR inh) | PrPC TRFRET cf 40.2 | LD9 cytotox inactive
CCN(CC)S(=O)(=O)c1ccc(NC(=O)CSc2ncnc3ccccc23)cc1	PrPC surface inh 47 | PrPC TRFRET cf 60 | LD9 cytotox inactive
O=C1NC(Cc2ccccc2)C(=O)Nc2ccc(Br)cc21 (stereo unspecified)	PrPC surface inh 25 | PrPC TRFRET cf inactive | LD9 cytotox inactive
Cc1ccc(CSc2nccn3nc(-c4cccs4)cc23)cc1	none (no result: SARS 3CLpro inh, BH1578 lux ind, PrPC surface inh, PfHsp40 yeast, PrP 5UTR inh)
CCOCC(=O)N(Cc1ccoc1)Cc1cccs1	none (no result: SARS 3CLpro inh, BH1578 lux ind, PrPC surface inh, PfHsp40 yeast, PrP 5UTR inh)
Cc1cc(C)c(O)c(C(=O)CC2CC(=O)NC(=O)C2)c1	PrPC surface inh 71 (no result: SARS 3CLpro inh, BH1578 lux ind, PfHsp40 yeast, PriA SSB inh, PrP 5UTR inh) | PrPC TRFRET cf 66 | LD9 cytotox 34
C#CCn1cc(/C=N/Nc2nc3ccccc3[nH]2)c2ccccc21	PrPC surface inh 36.4 (no result: PriA SSB inh) | PrPC TRFRET cf inactive | LD9 cytotox 19.0
Cc1n[nH]c(=S)c2nn(-c3ccccc3F)c(C)c12	PrPC surface inh 45.8 | PrPC TRFRET cf 67.8 | LD9 cytotox inactive
COc1c2ccc(C(=O)N3CCC(Oc4cc(C)oc(=O)c4)CC3)cc2nn1C	none (no result: SARS 3CLpro inh, BH1578 lux ind, PrPC surface inh, PfHsp40 yeast, PrP 5UTR inh)
O=C(CSc1ccc2nnc(-c3ccccn3)n2n1)Nc1ccc(Cl)c(Cl)c1	none (no result: SARS 3CLpro inh, BH1578 lux ind, PrPC surface inh, PfHsp40 yeast, PrP 5UTR inh)
COc1ccccc1C(=O)N1CC(S(=O)(=O)c2ccc(F)cc2)C1	none (no result: SARS 3CLpro inh, BH1578 lux ind, PrPC surface inh, PfHsp40 yeast, PrP 5UTR inh)
COc1ccccc1NS(=O)(=O)c1cccc(NC(=O)Nc2ccc(Cl)cc2)c1	PrPC surface inh 45.0 | PrPC TRFRET cf inactive | LD9 cytotox inactive
COC(=O)c1ccc(S(=O)(=O)NCc2ccnc(-c3cccs3)c2)cc1	none (no result: SARS 3CLpro inh, BH1578 lux ind, PrPC surface inh, PfHsp40 yeast, PrP 5UTR inh)
CC[C@@H]1CCC[C@@H](O)[C@@H](C)C(=O)O[C@H](C)[C@@H](C)C/C=C(C)/C(OC)=C\C(=O)N(C)C([C@@H](C)CC)C(=O)N(C)[C@@H](C(C)C)C(=O)N(C)[C@@H](COC)C(=O)N2CCC[C@H]2C(=O)N(C)[C@@H](C(C)C)C(=O)N2CCC[C@H]2C(=O)O1 (stereo partly specified)	PrPC surface inh 41 (no result: SARS 3CLpro inh, BH1578 lux ind, PfHsp40 yeast, PriA SSB inh, PrP 5UTR inh) | PrPC TRFRET cf 51 | LD9 cytotox 16
O=C(Cn1c(CO)cnc1SCC(=O)N1CCCc2ccccc21)NCc1ccc(F)cc1	none (no result: SARS 3CLpro inh, BH1578 lux ind, PrPC surface inh, PfHsp40 yeast, PrP 5UTR inh)
CCOC(=O)c1sc(C)c2c1NC(C)(c1cccs1)NC2=O (stereo unspecified)	PrPC surface inh 36 | PrPC TRFRET cf 34 | LD9 cytotox inactive
COc1ccc(NC(=O)N(C)C[C@H]2Oc3c(NS(=O)(=O)c4ccc(OC)cc4)cccc3C(=O)N([C@H](C)CO)C[C@@H]2C)cc1	none (no result: SARS 3CLpro inh)
O=C(OCC12CC3CC(CC(C3)C1)C2)c1ccc(NCc2cc(O)ccc2O)cc1	PrPC surface inh 25 (no result: SARS 3CLpro inh) | PrPC TRFRET cf 26 | LD9 cytotox 22
CN1CCN(S(=O)(=O)c2cccc(C(=O)Nc3cc(C(N)=O)cc(C(N)=O)c3)c2)CC1	PrPC surface inh 30 | PrPC TRFRET cf 25 | LD9 cytotox inactive
CC(=O)NCC(=O)NC1CCC(Oc2cnccn2)CC1 (stereo unspecified)	none (no result: SARS 3CLpro inh, BH1578 lux ind, PrPC surface inh, PfHsp40 yeast, PrP 5UTR inh)
CS(=O)(=O)N1CCCC(C(=O)Nc2cccc(F)c2)C1 (stereo unspecified)	none
